FBPA Giardia inh = Giardia lamblia aldolase inhibition; purified Giardia FBPA; Potency, µM (doses to about 59.6 µM), without a hit: at the highest dose activity, negative = inhibition, actives largely listed as inhibitors; 0.71% of 290,000 active; AID 2451; also: potency is read from the fitted curve at half-maximal effect; % is scaled to controls: 0 for no effect and ±100 for the full control effect; nearly all actives have a fitted effect of over 55% in size
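Giardia FBPA (40 nM reagent) was preincubated 10 min at RT with compound (up to 57.5 uM final), then substrate plus GAPDH/TPI/NAD/arsenate coupling system with diaphorase/resazurin was added; resorufin fluorescence (525/598 nm) was read after 20 min.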
Shiga toxin inh = blocks Shiga toxin action in Vero cells; Vero cells, Shiga toxin protein synthesis inhibition reporter; inhibition, % at 38.7 µM; 9.2% of 290,000 active; in the data active = inhibition mostly above about 28%, no sharp cut-off; inactive = mostly below about 43%; also: 0% is about no effect
CHX counter = counter-screen hit for Shiga toxin inhibitors, cycloheximide. cell reporter, cycloheximide protein synthesis inhibition counterscreen. max response, %. 12% of 300,000 active; in the data active = max response mostly above about 13%, no sharp cut-off; inactive = mostly below about 14%; also: read at 38.3 µM for the half of the compounds with a filed dose; 0% is about no effect
LmPK inhibitor = inhibitors of Leishmania mexicana pyruvate kinase; purified LmPK, Kinase-Glo ATP luminescence, 1 h; Potency, µM (series often up to 57.5 µM), without a hit: top-dose activity change, negative = inhibition, usual class: inhibitors; 0.37% of 290,000 active; also: potency is read from the fitted curve at half-maximal effect; % is scaled to controls: 0 for no effect and ±100 for the full control effect
Target sequence (Q27686 whole entry, looked up): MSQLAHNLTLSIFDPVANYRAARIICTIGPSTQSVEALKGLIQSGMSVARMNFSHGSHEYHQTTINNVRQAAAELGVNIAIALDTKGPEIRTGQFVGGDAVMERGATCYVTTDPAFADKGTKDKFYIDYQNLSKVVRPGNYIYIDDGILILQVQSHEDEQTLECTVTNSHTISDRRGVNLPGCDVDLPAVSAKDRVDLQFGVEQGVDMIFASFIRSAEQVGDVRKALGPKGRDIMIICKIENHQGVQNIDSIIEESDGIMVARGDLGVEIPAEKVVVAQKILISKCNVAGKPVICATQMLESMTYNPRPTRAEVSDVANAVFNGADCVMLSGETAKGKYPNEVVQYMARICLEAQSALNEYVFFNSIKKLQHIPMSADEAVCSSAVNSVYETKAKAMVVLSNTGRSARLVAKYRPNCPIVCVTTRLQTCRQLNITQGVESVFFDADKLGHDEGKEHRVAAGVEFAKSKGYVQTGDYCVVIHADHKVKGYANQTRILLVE
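Purified LmPK (0.1 nM) converted ADP (0.1 mM) to ATP with PEP (0.5 mM) in imidazole buffer pH 7.2 with KCl and MgCl2, 1 h at room temperature. ATP was read by Kinase-Glo luminescence; data normalized to uninhibited and no-enzyme controls.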
NS1 inh = influenza NS1 inhibition | Potency, µM (top dose mostly 46.1 µM), for the others: at the highest dose activity, positive = more growth | 0.4% of 270,000 active; calls by dose curve; also: potency is read from the fitted curve at half-maximal effect; actives are rising curves; nearly all actives have a fitted effect of over 50% in size
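S. cerevisiae expressing influenza A NS1, grown in glucose, washed, then diluted 1:100 into pH 6.0 -URA galactose medium with 23 nl compound. Growth recovery read as OD600; NS1-free strain serves as control.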
* marks the source's active call; other numbers are inactive results; ? = inconclusive; / = no result shown. An excerpt weighted towards active compounds, which were near 14% of everything screened. Unless noted, calls follow the shape of the dose curve; as a rule, active = well fitted curve in the direction sought with a large enough effect; inconclusive = small, poorly fitted or top-dose-only effect, or another doubt; inactive = no such curve, though single readings can be large; an effect the other way counts as inactive or inconclusive.

SMILES | FBPA Giardia inh | Shiga toxin inh | CHX counter | LmPK inhibitor | NS1 inh
COC(=O)c1ccc(/C=N/OCC(=O)NC2CCCCCCC2)cc1 | 0% | -5 | 4 | 5% | -60%
CCOc1cnc(-c2c(-c3c(Cl)cccc3Cl)noc2C)o1 | -4% | 4 | -4 | 5% | /
COC(=O)c1coc(-c2ccc(OC)cc2)c1C(=O)OC | 4% | 71 | 43* | 3% | -75%
Cc1ccc2nc(C)cc(N/N=C/c3ccccc3O)c2c1 | 12% | 27* | 22* | -2% | 4%
COc1ccccc1C(O)P(=O)(OCC(C)C)c1ccc(N(C)C)cc1 (stereo not given) | 6% | -15 | -4 | 7% | 6%
O=C(Nc1nc2ccccc2n1CCN1CCCCC1)C1CCCCC1 | 0% | -10 | -4 | 1% | 3%
Cc1cccnc1NC(=O)COc1ccc2oc3c(c2c1)CCCC3 | 0% | 28* | 29* | -9% | -38%
CC1(C)CC(=O)C(C2C3=C(CC(C)(C)CC3=O)OC3=C2C(=O)CC(C)(C)C3)=C(O)C1 | 2% | 16 | 2 | -8% | -1%
Cc1ccc(/C=C/c2nc3ccccc3c(=O)[nH]2)cc1 | 0% | 71* | 54* | ? | -5%
O=C(CN1c2ccccc2S(=O)(=O)c2ccccc21)NCc1ccc(F)cc1 | / | -3 | -5 | -5% | 17%
Cc1cccc(NC(=O)c2cc(-c3ccco3)nc3ccccc23)n1 | -9% | 95* | 16* | 1% | -1%
COC(=O)c1c(C)[nH]c(C(=O)/C=C/c2ccccc2F)c1C | 1% | 62* | 29* | -1% | 1%
CCCNC(=O)CN1C(=O)NC(CCSC)C1=O (stereo not given) | 4% | 2 | -3 | 1% | 0%
Cc1ccc(NC(=O)C(NC2CCCc3ccccc32)c2ccccc2)cc1Cl (stereo not given) | ? | 15 | 26* | -5% | -21%
COc1ccc(/C=C2\CCc3c2nc2ccccc2c3C(=O)O)cc1OC | -16% | 14 | 14 | 1% | 9%
COc1cccc2c1C(=O)c1c(O)c3c(c(O)c1C2=O)C[C@@](O)(C(=O)CO)C[C@H]3O[C@H]1C[C@@H](N)[C@H](O)[C@@H](C)O1.[W] | / | / | / | / | -4%
CN(C)c1ccc(NC(=S)NC(=O)/C=C/c2ccc(Cl)cc2)cc1 | 11% | 105* | 53* | 3% | 19%
COc1ccccc1CCC(=O)Nc1nccs1 | -5% | 32 | 14* | -1% | 1%
COc1ccc(-n2nc(C(=O)NCC(=O)N3CCCCCC3)c3ccccc3c2=O)cc1OC | 3% | 15 | 24* | 1% | 4%
O=C(NNC(=O)c1ccc(F)cc1F)c1ccc2c(c1)OCO2 | 0% | 62* | 48* | -1% | /
CC1(C(=O)Nc2ccc3c(c2)OCCO3)CC1(Cl)Cl (stereo not given) | / | 42* | 23* | 1% | 6%
COc1ccc(N2COC3c4cccc5cccc(c45)C32)cc1 (stereo not given) | ? | 45* | 24* | 2% | 5%
C[C@@H]1CN(Cc2cn(C)nc2-c2cccc(Cl)c2)C[C@H](C)O1 | 0% | -4 | -2 | 7% | 10%
CSc1nnc(CCCCCNC(=O)OC(C)(C)C)o1 | 3% | 16 | 8 | 1% | -2%
CN1CCN(c2ccc(Cl)cc2NC(=O)C2COc3ccccc3O2)CC1 (stereo not given) | 2% | 9 | 0 | 5% | -41%
SMILES | FBPA Giardia inh | Shiga toxin inh | CHX counter | LmPK inhibitor | NS1 inh
Nc1ccc(C(=O)OCC(=O)N2CCOCC2)cc1[N+](=O)[O-] | 8% | 57* | 31* | 0% | 1%
CC(C)(C)c1ccc(NC(=O)c2cc[n+]([O-])cc2)cc1 | -18% | -7 | 9 | 3% | 1%
CCOC(=O)N1CCC(N2C(=O)c3ccccc3C2Nc2ccc3c(c2)OCCO3)CC1 (stereo not given) | ? | 128* | 161* | 6% | -40%
CCOc1ccc(Cl)cc1S(=O)(=O)N1CCC(C(=O)N2CCCC2)CC1 | / | -4 | 1 | 0% | -8%
CC(=O)Nc1cc2ccccc2oc1=O | 4% | 22 | 13 | 0% | /
O=C(O)CC(NNC(=O)c1ccccc1)C(=O)Nc1ccc([N+](=O)[O-])cc1 (stereo not given) | -8% | 67* | 37* | 1% | 15%
O=C1c2ccccc2C(=O)N1CCc1nc(-c2ccccn2)no1 | 3% | 58* | 28* | -3% | -17%
COc1ccc(NC2=C(NC(C)=O)C(=O)c3ccccc3C2=O)cc1 | ? | 25 | 7 | -19% | 0%
Cc1ccccc1CSCCNC(=O)Nc1ccccc1 | -3% | 24 | 15* | 1% | -46%
COc1ccc(NC(=O)C(=O)NCCCn2ccnc2)cc1 | 1% | 20 | 4 | 1% | 6%
Cc1nc2c(=O)n(C)c(=O)[nH]c2n1Cc1ccccc1 | ? | 20 | 37* | 1% | 5%
CN1CCCC2(CCN(C(=O)c3cccc(F)c3)CC2)C1 | 2% | / | / | / | /
Nc1nonc1C(=O)NCCNC(=O)c1ccc(Cl)cc1 | 2% | 5 | -5 | 5% | 1%
Cc1ccccc1OCC(=O)Nc1ccccc1-c1ccccc1 | -4% | 42* | 18* | ? | 7%
C[C@@H]1CCC(=O)N(CC[C@H](Sc2ccccc2)c2ccccc2)CC1 | -1% | 14 | 10* | 4% | -73%
O=C1C2=C(S[C@@H]3O[C@H](CO)[C@@H](O)[C@H](O)[C@H]3O2)C(=O)c2ccccc21 | -19% | / | / | / | /
O=C(/C=C/c1ccccc1)NCc1ccc2c(c1)OCO2 | 4% | 34 | 22* | 4% | 0%
Cc1cc(C)n(-c2nc(C(=O)O)cs2)n1 | 7% | -5 | 8 | -5% | /
Cn1cnc([N+](=O)[O-])c1Sc1nc(N)nc2c1ncn2[C@H]1C[C@H](O)[C@@H](CO)O1 | / | / | / | / | 10%
Nc1nc(Nc2cccc(F)c2)nc(NCc2ccco2)c1[N+](=O)[O-] | -1% | 36 | 13* | -1% | -3%
Cc1ccc(SCC(=O)NC(=O)Nc2ccc3c(c2)OCCO3)c(C)c1 | 2% | -6 | -4 | -3% | 2%
CCn1c(SCC(=O)Nc2ccc3c(c2)OCO3)nnc1C(C)C | -2% | -8 | -2 | 0% | -4%
CCn1ccnc1CNC(=O)c1ccc2oc(CCCc3ccccc3)nc2c1 | / | 32* | 19* | -4% | -11%
COc1ccccc1/C=N/Nc1nc(C)cc(C)n1 | ? | 89* | 34* | -19% | 4%
COc1ccc(C(=O)NCCCNC(=O)c2ccccn2)cc1Br | -3% | -12 | -2 | -2% | -2%
SMILES | FBPA Giardia inh | Shiga toxin inh | CHX counter | LmPK inhibitor | NS1 inh
O=c1c2ccccc2cnn1-c1nc2ccccc2s1 | / | / | / | / | 3%
O=c1/c(=C\c2ccc3c(c2)OCO3)sc2n1CCCN=2 | -7% | 50* | 28* | ? | -38%
Brc1ccc(-c2ccc(CNCc3ccccn3)o2)cc1 | 25% | 55 | 26* | -4% | -2%
O=C(Cn1cnc2c(cnn2-c2ccc(F)cc2)c1=O)OCc1ccccc1 | 2% | -9 | 3 | 4% | 3%
O=C(NC1CCSc2ccccc21)c1ccccc1Br (stereo not given) | / | 23* | 24* | -6% | -28%
Nc1ncnc2c1ncn2[C@H]1O[C@@H](CO)[C@@H](O)[C@H]1N | / | / | / | / | -2%
COc1cc(NC(=S)Nc2ncccc2C)cc(OC)c1OC | ? | 41 | 20* | -1% | 0%
